Measurements as given in PubChem BioAssay.
For some of these results: Potency and affinity values are given separately. Inconclusive results are not listed. Active and inactive are the calls of the source. Unless noted, no rule for the calls is given here.

Experiments:
[1] = target: Adenosylmethionine-8-amino-7-oxononanoate aminotransferase (Mycobacterium tuberculosis (strain ATCC 25618 / H37Rv)) (UniProt P9WQ81); experiment: inhibition of purified M. tuberculosis BioA – biochemical, plate reader, cherry-pick samples, dose response (AID 651683)
[2] = system: XIP peptide (Xip251-270) binding; experiment: XIP fragment 251-270 binding compounds – biochemical, small-molecule microarray, fluorescence 635/667 nm, 0.1 µg/mL protein, primary screen (AID 1182); conditions: fluorescent protein binding, 635 nm; higher = more signal, called active from +8 up or from −8 down unless noted
[3] = system: XIP peptide (Xip251-270); experiment: compounds binding XIP fragment 251-270 – biochemical, small-molecule microarray, fluorescence 635/667 nm, 0.5 µg/mL protein, primary screen (AID 1183); conditions: fluorescence 635 nm, higher = more signal
[4] = blood-stage malaria parasite viability loss – strain 3D7, DAPI fluorescence, 100 nL, primary screen (AID 1184);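 also: parasites grown inside human red blood cells in medium with human serum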; conditions: P. falciparum 3D7 growth, 3 d, higher = more signal
[5] = target: Homeobox protein Hox-A13 (Mus musculus) (UniProt Q62424); experiment: disruptors of Hoxa13 oligonucleotide interaction – biochemical, fluorescence polarization, labeled oligonucleotide, primary screen (AID 1185); conditions: Hoxa13:DNA binding, 15 min; higher = more signal, called active from +8 up or from −8 down unless noted
[6] = blockers of DNA damage checkpoint Chk1 activation – imaging, HeLa, hydroxyurea, phospho-Chk1 antibody, percent positive cells, primary screen (AID 1186); conditions: hydroxyurea-induced phospho-Chk1 immunofluorescence imaging, higher = more signal
[7] = blockers of DNA damage checkpoint Chk1 activation – imaging, HeLa, hydroxyurea, phospho-Chk1 nuclear intensity, primary screen (AID 1187); conditions: hydroxyurea-induced phospho-Chk1 immunofluorescence imaging, higher = more signal
[8] = fungal growth arrest, C. neoformans – Alamar Blue, cherry-picks, dose response (AID 686998;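 active = falling signal with fitted half-maximal potency no higher than twice the top valid tested dose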)
[9] = viability loss in HepG2 hepatoma cells – cell-based, cherry-picks, set 2, cytotoxicity control, dose response (AID 687002;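 active = a dose-response fit showing signal loss, with half-maximal concentration no higher than twice the top tested dose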)
[10] = C. neoformans lysis by adenylate kinase leakage – AK release luminescence, cherry-picks, dose response (AID 687000;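 active = fitted dose curve reaches 40% lysis signal rise at or below the highest valid concentration tested for that sample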;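 also: luminescent detection of adenylate kinase leaking from lysed yeast; 0% = median neutral control signal and 100% = double that signal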)

Chain of Adenosylmethionine-8-amino-7-oxononanoate aminotransferase (Mycobacterium tuberculosis (strain ATCC 25618 / H37Rv)) (P9WQ81 whole entry, looked up, the tested form may be a part): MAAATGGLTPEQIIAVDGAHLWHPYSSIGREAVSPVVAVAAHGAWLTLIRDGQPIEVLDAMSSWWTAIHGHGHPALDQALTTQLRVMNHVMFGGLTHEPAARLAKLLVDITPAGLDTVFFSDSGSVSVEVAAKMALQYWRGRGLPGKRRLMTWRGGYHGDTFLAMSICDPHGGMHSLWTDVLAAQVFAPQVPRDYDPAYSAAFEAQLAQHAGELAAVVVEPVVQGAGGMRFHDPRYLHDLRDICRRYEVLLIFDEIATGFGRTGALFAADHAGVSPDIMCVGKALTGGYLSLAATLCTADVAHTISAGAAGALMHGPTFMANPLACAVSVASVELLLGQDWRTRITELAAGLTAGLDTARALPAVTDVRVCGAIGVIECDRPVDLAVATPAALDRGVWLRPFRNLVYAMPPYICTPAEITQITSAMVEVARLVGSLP
Chain of Homeobox protein Hox-A13 (Mus musculus) (Q62424 whole entry, looked up): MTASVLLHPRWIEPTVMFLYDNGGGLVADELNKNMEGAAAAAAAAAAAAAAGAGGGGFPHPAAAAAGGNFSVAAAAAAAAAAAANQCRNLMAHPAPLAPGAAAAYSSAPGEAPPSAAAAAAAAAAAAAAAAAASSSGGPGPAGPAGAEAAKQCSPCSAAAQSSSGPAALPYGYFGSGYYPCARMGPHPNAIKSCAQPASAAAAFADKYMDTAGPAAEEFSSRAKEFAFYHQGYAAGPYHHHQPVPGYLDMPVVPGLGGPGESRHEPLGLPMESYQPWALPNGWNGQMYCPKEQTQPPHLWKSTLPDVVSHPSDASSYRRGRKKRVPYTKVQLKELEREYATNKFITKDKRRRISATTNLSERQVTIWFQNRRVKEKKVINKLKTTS

Compound: Cc1ccc(NCc2nnc(SCC(=O)N3CCc4ccccc43)n2C)cc1
- outcome [1]: inactive

Compound: CCOC(=O)[C@H]1CC=C2C(=O)Oc3ccc(Br)cc3[C@@H]21
- composite z-score [2]: 0.874 (inactive)
- composite z-score [3]: 0.694
- z-score [4]: -0.5
- z-score [5]: -6.05 (inactive)
- z-score [6]: 0.439 (inactive)
- z-score [7]: 0.286 (inactive)

Compound: C[C@@H]1CN([C@@H](C)CO)C(=O)CCCn2nncc2CO[C@H]1CN(C)C(=O)Oc1cccc2ccccc12
- outcome [8]: inactive
- outcome [9]: inactive

Compound: CC(=O)OC1(C)CC(C)C(=O)C(C(O)CC2CC(=O)NC(=O)C2)C1 (configuration not stated)
- outcome [10]: inactive
- outcome [9]: inactive

Compound: O=C(O)CSc1ncnc2scc(-c3ccc(Br)cc3)c12
- outcome [1]: inactive

Compound: Cc1ccc(S(=O)(=O)N(C)C)cc1NC(=O)CSc1nncs1
- outcome [1]: inactive

Compound: CC(Oc1cc2oc(=O)c3c(c2cc1Cl)CCC3)C(=O)NCc1cccnc1 (configuration not stated)
- outcome [1]: inactive

Compound: CCCc1cc2c(n1Cc1ccco1)C(C)C1CN(C(=O)c3ccccc3)C(C)(C(=O)OC)C21 (configuration not stated)
- composite z-score [2]: 1.32 (inactive)
- composite z-score [3]: 0.741
- z-score [4]: 0.0125
- z-score [5]: -4.51 (inactive)
- z-score [6]: 0.586 (inactive)
- z-score [7]: 0.875 (inactive)

Compound: O=C(CN1C(=O)/C(=C/c2cccc(Br)c2)SC1=S)Nc1cccnc1
- outcome [1]: inactive

Compound: CC[C@H](C)[C@@H]1NC(=O)CNC(=O)c2csc(n2)[C@H](C(C)(C)O)OC(=O)C(C)(C)[C@H](CCCC(C)(Cl)Cl)OC(=O)c2csc1n2
- outcome [9]: inactive
